Source: PubChem BioAssay
For some assays here: Results with a measured potency or affinity are listed apart. Activity calls are given as the source filed them. Unless noted, cut-off not given; nearly all actives show IC50 up to about 0.91 µM.

The molecules below were run against Protein kinase 7 (PK7), Plasmodium falciparum 3D7 (PF3D7_0213400) (UniProt Q7YTF7) (assay: inhibition of Plasmodium PK7 catalytic activity – biochemical, TCAMS antimalarial set, Kinase-Glo luminescence (AID 1159587; call rule not given here)). Details: recombinant PfPK7, Kinase-Glo ATP depletion luminescence.
Sequence of Protein kinase 7 (PK7), Plasmodium falciparum 3D7 (PF3D7_0213400) (Q7YTF7 1-343): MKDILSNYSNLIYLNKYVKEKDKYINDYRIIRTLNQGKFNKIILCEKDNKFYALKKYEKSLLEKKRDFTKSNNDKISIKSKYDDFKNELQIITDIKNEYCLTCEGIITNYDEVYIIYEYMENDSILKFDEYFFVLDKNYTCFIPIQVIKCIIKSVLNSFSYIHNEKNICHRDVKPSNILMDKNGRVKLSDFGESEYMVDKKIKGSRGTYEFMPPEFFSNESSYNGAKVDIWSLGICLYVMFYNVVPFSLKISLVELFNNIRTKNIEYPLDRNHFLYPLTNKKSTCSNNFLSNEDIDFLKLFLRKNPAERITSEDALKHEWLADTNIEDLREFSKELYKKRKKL

outcome, inactive:
CCCCCCOc1ccccc1C(=O)NCCOc1ccc(Cl)cc1
CCOc1ccc(C(Cc2ccccc2)NC(=O)c2cccnc2)cc1OCC (stereo not given)
c1ccc2[nH]c(-c3ccc(-c4ccc(CNC5CC5)cc4)s3)nc2c1
Cn1nc(-c2ccccc2F)c2cc(C(=O)Nc3cccnc3)sc21
COc1c(Br)cc(Br)cc1-c1ccc(CN2C3CCCC2CCC3)[nH]1
CC(=O)Nc1cccc(C(=O)Nc2cccc(-c3ccc(-c4nc5ccc(F)cc5[nH]4)s3)c2)c1
O=C(/C=C/c1ccc(F)cc1)NC1CCC(CCN2CCCN(c3ccc(C(F)(F)F)cn3)CC2)CC1 (stereo not given)
CN(C)C(C)(C)CN(Cc1ccc(-c2ccc(C(F)(F)F)cc2)cc1)C(=O)Cn1c(CCc2cccc(F)c2F)nc(=O)c2ccccc21
Cc1ccc(-c2nc(NC(=O)Nc3ccc(C(F)(F)F)cc3)sc2C)cc1Cl
CN1CCC(NCc2cccc(-c3ccc(S(=O)(=O)NCCN4CCCC4)s3)c2)CC1
O=c1cc(NCCCNCc2cc(Cl)cc(Cl)c2OCc2ccc(Cl)cc2)[nH]c2ccccc12
CC1CCCN(c2ccc(NC(=O)c3cccs3)cc2[N+](=O)[O-])C1 (stereo not given)
CC(C)CCCC(C)(C)NC[C@@H](O)[C@H](Cc1ccccc1)NC(=O)c1cc(NC(C)C)cc(N2CCCCS2(=O)=O)c1
C=CCc1cccc(C)c1OCCCON1C(N)=NC(N)=NC1(C)C
CC(C)CC(=O)N(Cc1ccc(-c2ccc(CNC3Cc4ccccc4C3)cc2)cc1)C1CCNCC1
Oc1ccccc1CN[C@@H]1CCCC[C@H]1NCc1ccccc1O
C=CCN1C(=O)CN(S(=O)(=O)c2ccc(-n3nc(C)cc3C)cc2)C1=S
O=C(/C=C/c1ccc(Cl)c(Cl)c1)NCCCCCCN1CCCN(C(=O)Nc2cccc(Cl)c2)CC1
O=C(NC1CC1)c1ccc(N2CCCCN2CCc2ccccc2)c(C(F)(F)F)c1
CC(C)(C)c1ccc(OCCCON2C(N)=NC(N)=NC2(C)C)c(C(C)(C)C)c1
COc1ccc(-c2ccc(NC(=O)c3cccc(Cl)c3)cc2)cc1CN1CCC(O)CC1
CCN1CCN(c2cc(C)c3cc(NC(=O)c4cc(OC)cc(OC)c4)ccc3n2)CC1
CSc1ccc2nccc(Nc3ccc(Oc4ccccc4)cc3)c2c1
Cc1cccc2[nH]c(-c3cccc(-c4cccc(CN5CCCC5CN)c4)c3)nc12 (stereo not given)
COc1ccc(C(C(=O)NC2CCN(C[C@H](O)c3ccnc4ccc(OC)cc34)CC2)N2CCN(c3ccc(F)cc3)CC2)cc1 (stereo not given in full)
CCCc1cn2c3c(cc(C(=O)N[C@@H](Cc4ccccc4)[C@H](O)CNC4CCOCC4)cc13)N(C)S(=O)(=O)CC2
CCCNCc1ccc(-c2ccc(CN(Cc3cnc(C)cn3)C(=O)/C=C/c3ccccc3C)cc2)nc1
Cn1cc(C2CCN(CCCCNC(=O)c3ccc(C(=O)Nc4ccc(C#N)cc4)cc3)CC2)c2ccccc21
CCOc1ccnc(=O)[nH]1
COc1nc2c(CCN3CCC(NCc4ccc5c(c4)NCCO5)CC3)c(Cl)cnc2cc1F
O=C(/C=C/c1ccc(Cl)cc1)NCCCCCN1CCC(C(=O)Nc2cccc(Cl)c2)CC1
Cc1nnc2c(NC(=O)NC3CCCC3)cc3ccc(-c4cccc(CN(C)C)c4)cc3n12
CC(C)(C)c1ccc(NC(=O)c2ccc(CN3CCCN(CC4CCCCC4)CC3)cc2)cc1
O=C(Nc1cccc(-c2cccc(-c3nc4ccc(F)cc4[nH]3)c2)c1)c1ccncc1
CC(=O)c1c(Nc2c(C)cc(C)cc2C)oc(C)cc1=O
O=C(NCCCCN1CCC(c2ccc(C(F)(F)F)cc2C(F)(F)F)CC1)c1ccc(NC(=O)c2ccc(Cl)cc2)cc1
O=C(N[C@@H](CC1CCCCC1)C(=O)NC1CCCc2ccccc21)c1ccc(O)c(-c2cccc(C(F)(F)F)c2)c1 (stereo not given in full)
COc1ccc2ncc(F)c(CCN3CC[C@@H](CNCc4cc(C)c5c(c4)OCCO5)C3)c2n1
C#CCN(Cc1cc2c(=O)[nH]c(N)nc2cc1C)c1ccc(C(=O)N[C@@H](CCC(=O)O)C(=O)O)cc1
COc1cc(Cc2cnc(N)nc2N)cc(OCCCOc2ccccc2)c1OC

Each molecule was assayed against Calcium-dependent protein kinase 4 (Plasmodium falciparum (isolate 3D7)) (UniProt Q8IBS5) (assay: PfCDPK4 kinase inhibitors, biochemical, TCAMS library (AID 1159588)). Details: recombinant PfCDPK4, Kinase-Glo ATP depletion luminescence.
Sequence of Calcium-dependent protein kinase 4 (Plasmodium falciparum (isolate 3D7)) (Q8IBS5 whole entry, looked up): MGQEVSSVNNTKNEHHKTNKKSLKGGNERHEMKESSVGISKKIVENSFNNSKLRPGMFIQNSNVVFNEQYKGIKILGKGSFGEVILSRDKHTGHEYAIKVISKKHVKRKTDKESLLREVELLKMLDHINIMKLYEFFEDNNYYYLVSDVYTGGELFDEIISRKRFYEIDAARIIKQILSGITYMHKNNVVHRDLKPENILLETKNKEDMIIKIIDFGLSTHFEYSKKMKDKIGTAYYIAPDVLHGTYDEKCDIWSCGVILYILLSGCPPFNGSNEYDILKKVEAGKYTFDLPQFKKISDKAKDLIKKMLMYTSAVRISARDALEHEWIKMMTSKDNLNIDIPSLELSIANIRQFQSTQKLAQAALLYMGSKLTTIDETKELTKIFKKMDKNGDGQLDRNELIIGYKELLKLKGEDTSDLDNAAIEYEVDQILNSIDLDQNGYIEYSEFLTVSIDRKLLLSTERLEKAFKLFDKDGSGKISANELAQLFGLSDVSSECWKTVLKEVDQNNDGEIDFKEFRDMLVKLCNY

outcome, inactive:
CCCCCCOc1ccccc1C(=O)NCCOc1ccc(Cl)cc1
CCOc1ccc(C(Cc2ccccc2)NC(=O)c2cccnc2)cc1OCC (stereo not given)
c1ccc2[nH]c(-c3ccc(-c4ccc(CNC5CC5)cc4)s3)nc2c1
Cn1nc(-c2ccccc2F)c2cc(C(=O)Nc3cccnc3)sc21
COc1c(Br)cc(Br)cc1-c1ccc(CN2C3CCCC2CCC3)[nH]1
CC(=O)Nc1cccc(C(=O)Nc2cccc(-c3ccc(-c4nc5ccc(F)cc5[nH]4)s3)c2)c1
O=C(/C=C/c1ccc(F)cc1)NC1CCC(CCN2CCCN(c3ccc(C(F)(F)F)cn3)CC2)CC1 (stereo not given)
CN(C)C(C)(C)CN(Cc1ccc(-c2ccc(C(F)(F)F)cc2)cc1)C(=O)Cn1c(CCc2cccc(F)c2F)nc(=O)c2ccccc21
Cc1ccc(-c2nc(NC(=O)Nc3ccc(C(F)(F)F)cc3)sc2C)cc1Cl
CN1CCC(NCc2cccc(-c3ccc(S(=O)(=O)NCCN4CCCC4)s3)c2)CC1
O=c1cc(NCCCNCc2cc(Cl)cc(Cl)c2OCc2ccc(Cl)cc2)[nH]c2ccccc12
CC1CCCN(c2ccc(NC(=O)c3cccs3)cc2[N+](=O)[O-])C1 (stereo not given)
CC(C)CCCC(C)(C)NC[C@@H](O)[C@H](Cc1ccccc1)NC(=O)c1cc(NC(C)C)cc(N2CCCCS2(=O)=O)c1
C=CCc1cccc(C)c1OCCCON1C(N)=NC(N)=NC1(C)C
CC(C)CC(=O)N(Cc1ccc(-c2ccc(CNC3Cc4ccccc4C3)cc2)cc1)C1CCNCC1
Oc1ccccc1CN[C@@H]1CCCC[C@H]1NCc1ccccc1O
C=CCN1C(=O)CN(S(=O)(=O)c2ccc(-n3nc(C)cc3C)cc2)C1=S
O=C(/C=C/c1ccc(Cl)c(Cl)c1)NCCCCCCN1CCCN(C(=O)Nc2cccc(Cl)c2)CC1
O=C(NC1CC1)c1ccc(N2CCCCN2CCc2ccccc2)c(C(F)(F)F)c1
CC(C)(C)c1ccc(OCCCON2C(N)=NC(N)=NC2(C)C)c(C(C)(C)C)c1
COc1ccc(-c2ccc(NC(=O)c3cccc(Cl)c3)cc2)cc1CN1CCC(O)CC1
CCN1CCN(c2cc(C)c3cc(NC(=O)c4cc(OC)cc(OC)c4)ccc3n2)CC1
CSc1ccc2nccc(Nc3ccc(Oc4ccccc4)cc3)c2c1
Cc1cccc2[nH]c(-c3cccc(-c4cccc(CN5CCCC5CN)c4)c3)nc12 (stereo not given)
COc1ccc(C(C(=O)NC2CCN(C[C@H](O)c3ccnc4ccc(OC)cc34)CC2)N2CCN(c3ccc(F)cc3)CC2)cc1 (stereo not given in full)
CCCc1cn2c3c(cc(C(=O)N[C@@H](Cc4ccccc4)[C@H](O)CNC4CCOCC4)cc13)N(C)S(=O)(=O)CC2
CCCNCc1ccc(-c2ccc(CN(Cc3cnc(C)cn3)C(=O)/C=C/c3ccccc3C)cc2)nc1
Cn1cc(C2CCN(CCCCNC(=O)c3ccc(C(=O)Nc4ccc(C#N)cc4)cc3)CC2)c2ccccc21
CCOc1ccnc(=O)[nH]1
COc1nc2c(CCN3CCC(NCc4ccc5c(c4)NCCO5)CC3)c(Cl)cnc2cc1F
O=C(/C=C/c1ccc(Cl)cc1)NCCCCCN1CCC(C(=O)Nc2cccc(Cl)c2)CC1
Cc1nnc2c(NC(=O)NC3CCCC3)cc3ccc(-c4cccc(CN(C)C)c4)cc3n12
CC(C)(C)c1ccc(NC(=O)c2ccc(CN3CCCN(CC4CCCCC4)CC3)cc2)cc1
O=C(Nc1cccc(-c2cccc(-c3nc4ccc(F)cc4[nH]3)c2)c1)c1ccncc1
CC(=O)c1c(Nc2c(C)cc(C)cc2C)oc(C)cc1=O
O=C(NCCCCN1CCC(c2ccc(C(F)(F)F)cc2C(F)(F)F)CC1)c1ccc(NC(=O)c2ccc(Cl)cc2)cc1
O=C(N[C@@H](CC1CCCCC1)C(=O)NC1CCCc2ccccc21)c1ccc(O)c(-c2cccc(C(F)(F)F)c2)c1 (stereo not given in full)
COc1ccc2ncc(F)c(CCN3CC[C@@H](CNCc4cc(C)c5c(c4)OCCO5)C3)c2n1
C#CCN(Cc1cc2c(=O)[nH]c(N)nc2cc1C)c1ccc(C(=O)N[C@@H](CCC(=O)O)C(=O)O)cc1
COc1cc(Cc2cnc(N)nc2N)cc(OCCCOc2ccccc2)c1OC
